Compounds with a hit are over-represented: about 3.8% of the library has one in this group of screens.
NTMT1 inhibitor = blocks human N-terminal methyltransferase 1 activity | Potency, µM (titrated, usually from 114 µM), for inactives: at the highest dose activity change, negative = inhibition, usual class: inhibitors | 59,000 tested, 2.5% active | AID 1645870 | Q9BV86 | NTMT1 MTase-Glo SAH luminescence, purified enzyme;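 further: potency means the concentration at half of the fitted maximal effect; plate controls were DMSO vehicle for no effect and no enzyme for full effect; nearly all actives have a fitted effect of over 65% in size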
SKOV3 invasion = blocks SKOV3ip1 adhesion and invasion in omental model. Potency, µM (doses to about 45.8 µM), for inactives: at the highest dose activity change, negative = inhibition, usual class: inhibitors. 46,000 tested, 0.1% active. SKOV3ip1-GFP adhesion/invasion on 3D omental model, fluorescence;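 further: potency means the concentration at half of the fitted maximal effect; plate controls were DMSO wells for no effect and tomatine positive control wells for full effect; nearly all actives have a fitted effect of over 65% in size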
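Primary human omental fibroblast/mesothelial 3D culture pre-formed 48 h. SKOV3ip1-GFP cells added with compounds (0.36-46 umol/L), incubated 2 h RT/16 h 37 C, fixed; GFP cells quantified at 488/509 nm.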
DRV1 agonist = GPR32 (DRV1) agonism, beta-arrestin recruitment; O75388; CHO-K1 GPR32 beta-arrestin PathHunter luminescence, 90 min; zero percent set by DMSO-only wells; activation, % at 76.9 µM; 48,000 tested, 2.5% active; AID 1346428;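 active means activation of at least 60% and not above a set upper limit, about 1 call in 100 departs from these limits; inconclusive means activation of 40% to 60%, or above that upper limit; inactive means activation under 40%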; further: 0% is about no effect
Target sequence (O75388 whole entry, looked up): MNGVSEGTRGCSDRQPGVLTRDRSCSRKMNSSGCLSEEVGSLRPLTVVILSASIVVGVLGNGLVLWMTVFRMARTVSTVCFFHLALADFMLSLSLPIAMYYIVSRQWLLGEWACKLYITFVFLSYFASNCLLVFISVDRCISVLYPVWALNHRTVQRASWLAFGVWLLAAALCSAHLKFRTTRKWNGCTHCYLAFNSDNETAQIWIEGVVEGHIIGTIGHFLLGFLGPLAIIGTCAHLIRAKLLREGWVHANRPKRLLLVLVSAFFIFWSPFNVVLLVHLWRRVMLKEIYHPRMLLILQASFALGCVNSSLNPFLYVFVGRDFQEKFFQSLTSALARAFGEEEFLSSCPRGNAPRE
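Readings come from a cell-based beta-arrestin complementation format: CHO-K1 GPR32 stable cells (2,500/well) treated 90 min with compounds, then beta-Gal substrate added for 1 h before chemiluminescence imaging.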
TSG101-PTAP inh = TSG101-PTAP interaction inhibition, HIV-1 budding; Q99816; Fluorescence polarization, FITC-PTAP peptide/Tsg101, 20 min; Potency, µM (doses to about 115 µM), hits mostly inhibitors; 44,000 tested, under 10 active; further: potency means the concentration at half of the fitted maximal effect; 0% is about no effect
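Fluorescence polarization: Tsg101 binding domain (10 uM final) in 10 mM HEPES pH 7.5, 0.15 M NaCl, 0.01% Tween 20, 3 mM EDTA, 0.1 mM TCEP; compounds pinned; FITC-PTAP peptide 50 nM final; 20 min, r.t.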
GALK inh = GALK (human) enzyme inhibition; P51570; recombinant GALK, Kinase-Glo ATP luminescence, 1 h; Potency, µM (doses to about 57.5 µM), inactives show at the highest dose activity, negative = inhibition, actives largely listed as inhibitors; 44,000 tested, under 10 active;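 further: plate controls were full GALK reaction for no effect and reaction lacking GALK for full effect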
Target sequence (P51570 whole entry, looked up): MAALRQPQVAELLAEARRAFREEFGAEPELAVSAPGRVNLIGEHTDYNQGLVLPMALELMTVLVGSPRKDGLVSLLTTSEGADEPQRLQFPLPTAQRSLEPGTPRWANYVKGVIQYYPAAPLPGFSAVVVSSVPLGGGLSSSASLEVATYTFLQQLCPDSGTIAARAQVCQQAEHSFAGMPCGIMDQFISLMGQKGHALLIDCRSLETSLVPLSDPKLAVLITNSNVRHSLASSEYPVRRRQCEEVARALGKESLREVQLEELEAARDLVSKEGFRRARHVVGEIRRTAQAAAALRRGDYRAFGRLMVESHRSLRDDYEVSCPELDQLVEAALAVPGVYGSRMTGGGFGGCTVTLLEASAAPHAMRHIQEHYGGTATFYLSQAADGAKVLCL
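Compounds were pinned into ATP buffer, then GALK-galactose mix was added (final 5 nM enzyme, 35 uM ATP, 100 uM galactose, pH 8.0). After 1 h at room temperature, Kinase-Glo Plus was added and luminescence read.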
B2AR arrestin ag = ADRB2 beta-arrestin recruitment; P07550; HTLA Tango cells, beta-arrestin recruitment, luciferase luminescence, 18 h; Potency, µM (highest dose often 46.1 µM), most hits filed as activators; 44,000 tested, under 10 active;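 further: potency means the concentration at half of the fitted maximal effect; 0% = DMSO and full agonism = EC100 isoproterenol or metaproterenol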
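Ligand-induced beta-arrestin recruitment to recombinant beta2-AR is measured via a tTA-driven luciferase reporter in Tango cells after 18 hr compound exposure at 37 degrees C. Concentrations span up to 46 microM.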
DYRK1A inh-1 = inhibitors of human DYRK1A kinase; shares compounds with NTMT1 inhibitor; recombinant DYRK1A, Kinase-Glo ATP depletion luminescence; Potency, µM (series often up to 76.9 µM), for the others: top-dose activity change, negative = inhibition, actives largely listed as inhibitors; 100 tested, 80% active; AID 2705
CLK4 RBC = blocks human CLK4 kinase in radiometric assay | Reaction Biology kinase assay, 10 uM ATP | Potency, µM, usual class: inhibitors | shares compounds with NTMT1 inhibitor | 65 tested, 100% active; calls by dose curve
DYRK1A inh-2 = DYRK1A kinase inhibition; shares compounds with NTMT1 inhibitor; Reaction Biology kinase assay, 10 uM ATP; Potency, µM, usual class: inhibitors; 65 tested, 90% active;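 active means compounds that showed inhibition of Dyrk1a and received a fitted potency; inactive means compounds that showed no inhibition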
CLK2 RBC = inhibitors of human CLK2 kinase | shares compounds with NTMT1 inhibitor | Reaction Biology kinase assay, 10 uM ATP | Potency, µM, actives largely listed as inhibitors | 65 tested, 90% active | AID 504427;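 active means compound that inhibits Clk2 kinase in the dose series, with an IC50 potency reported; inactive means no inhibition seen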
CLK3 inh = CLK3 kinase inhibition. 65 tested, 40% active. shares compounds with NTMT1 inhibitor. recombinant CLK3 kinase assay, 10 uM ATP. Potency, µM, most hits filed as inhibitors. AID 504428;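 active means compounds that inhibited Clk3 enough in the ten-dose series to give a half-maximal potency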
DYRK1B RBC = inhibitors of human Dyrk1b kinase; shares compounds with NTMT1 inhibitor; Recombinant Dyrk1b kinase assay, 10 uM ATP; Potency, µM, most hits filed as inhibitors; 65 tested, 80% active; AID 504429;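 active means compounds whose dose response shows an inhibitor phenotype against the kinase Dyrk1b; inactive means compounds showing no inhibitor phenotype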
CLK1 RBC = inhibitors of human CLK1 kinase; shares compounds with NTMT1 inhibitor; Potency, µM, usual class: inhibitors; 65 tested, 90% active; recombinant Clk1 kinase assay, 10 uM ATP;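 active means compounds that block the splicing kinase Clk1 enough to give a fitted half-inhibition concentration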
USP2 K63 confirm = confirmation of human USP2a inhibitors with K63 diubiquitin substrate. Potency, µM (doses to about 57.5 µM), for the others: at the highest dose activity change, negative = inhibition, most hits filed as inhibitors. shares compounds with NTMT1 inhibitor. 30 tested, 80% active. AID 652172. USP2 cleavage of DiUb K63-3IQF, fluorescence kinetic
Casp6 inh = caspase-6 inhibition, USP2a inhibitor counterscreen; shares compounds with NTMT1 inhibitor; Caspase 6 enzyme, Caspase-Glo 6 luminescence; activity change, negative = inhibition, % at 46.1 µM; 30 tested, under 10 active; AID 652277
NNMT inh = blocks human NNMT methyltransferase; shares compounds with NTMT1 inhibitor; NNMT MTase-Glo luminescence, SAH detection; Potency, µM (doses to about 57.1 µM), without a hit: at the top dose activity, negative = inhibition, most hits filed as inhibitors; 120 tested, 10% active
An asterisk follows results filed as active; [ ] = another dose, or the depositor's remark. Unless noted, the call rests on the fitted dose curve; in most records, active means well fitted curve in the direction sought with a large enough effect; inconclusive means small, poorly fitted or top-dose-only effect, or another doubt; inactive means no such curve, though single readings can be large; an effect the other way counts as inactive or inconclusive.

Screening Cc1cc(-c2ncc(CC(=O)Nc3ccc(-c4cnccn4)cn3)cc2C)ccn1 returned NTMT1 inhibitor 5%[57.5 µM], SKOV3 invasion -1% and NNMT inh inconclusive.
`Cc1ccc(S(=O)(=O)Nc2cnccc2C(=O)Nc2nc(-c3ccc(-c4ccccc4)cc3)cs2)cc1` gave NTMT1 inhibitor 12%, USP2 K63 confirm 1.7µM* and Casp6 inh -22.
`COc1cc(Cl)c(C)cc1Nc1nc2ccccc2n2cnnc12` gave NTMT1 inhibitor -4%, SKOV3 invasion 1%, DRV1 agonist 3, TSG101-PTAP inh inactive, GALK inh 0% and B2AR arrestin ag inactive.
For OCCCNc1cc(-c2ccnc(Nc3cccc(Cl)c3)n2)ccn1 the results were NTMT1 inhibitor 4.5µM*, SKOV3 invasion inconclusive and NNMT inh 25µM*.
For CCOC(=O)c1csc(-n2nc(-c3ccc(F)c(F)c3)c(Cc3ccc(S(N)(=O)=O)cc3)c2N)n1 the results were NTMT1 inhibitor -4%.
For Cc1ccc(-c2cc(C(=O)Nc3ccc(S(N)(=O)=O)cc3)c3cccc(C)c3n2)cc1C the results were USP2 K63 confirm 11µM* and Casp6 inh inconclusive.
Screening Cc1ccc(CNCc2c(C(=O)O)c(C)n(Cc3ccc(C)cc3)c2C)cc1 returned NTMT1 inhibitor -22%, SKOV3 invasion -1%, DRV1 agonist 5, TSG101-PTAP inh inactive, GALK inh 0% and B2AR arrestin ag inactive.
`Cc1ccc(S(=O)(=O)Nc2cnccc2C(=O)Nc2nc(-c3cccc(C)c3)cs2)cc1` gave USP2 K63 confirm 1.9µM* and Casp6 inh -14.
For O=C(c1cc2ccc3cccnc3c2[nH]1)N1CCN(c2cccc(Cl)c2)CC1 the results were NTMT1 inhibitor -3%, SKOV3 invasion -9%, DRV1 agonist -10, TSG101-PTAP inh inactive, GALK inh 3% and B2AR arrestin ag inactive.
Screening Cn1c(SCC(=O)Nc2nc3ccccc3s2)ncc(C(=O)Nc2ccccc2)c1=O returned NTMT1 inhibitor -1%, SKOV3 invasion -12%, DRV1 agonist -6, TSG101-PTAP inh inactive, GALK inh -2% and B2AR arrestin ag inactive.
c1nc(NCCc2cnc[nH]2)c2ccc(-c3ccc4c(c3)OCO4)cc2n1 was read as NTMT1 inhibitor -18% and DYRK1A inh-1 23µM*.
For Fc1ccc(-c2noc3ncnc(NCCc4ccccc4)c23)cc1 the results were NTMT1 inhibitor 6%, SKOV3 invasion inactive, DRV1 agonist 19, TSG101-PTAP inh inactive, GALK inh 1% and B2AR arrestin ag inactive.
For CC(=O)c1ccc(NC(=O)C2CCCN(S(=O)(=O)c3ccc4c(c3)CCCN4C(C)=O)C2)cc1 (stereo unspecified) the results were NTMT1 inhibitor 0%, SKOV3 invasion 5%, DRV1 agonist 8, TSG101-PTAP inh inactive, GALK inh 2% and B2AR arrestin ag inactive.
Screening Cc1cc(C)c2c(N)c(C(=O)NCc3ccc(Cl)cc3)sc2n1 returned NTMT1 inhibitor -10%[57.5 µM] and NNMT inh -8%.
Screening CN(C)C(=O)Nc1cc(-c2ccccc2)ccc1N(C)C returned NTMT1 inhibitor -3%[57.5 µM] and NNMT inh -8%.
For Cc1ccc(-c2cc(C(=O)Nc3ccc(-n4cccn4)cc3)c3ccccc3n2)cc1C the results were NTMT1 inhibitor -12%, USP2 K63 confirm 8.6µM* and Casp6 inh -7.
`O=C(COc1ccc(F)cc1)Nc1ccc2nc(SCCOc3ccccc3)sc2c1` gave NTMT1 inhibitor -3%, SKOV3 invasion inactive, DRV1 agonist 26, TSG101-PTAP inh inactive, GALK inh 0% and B2AR arrestin ag inactive.
`COc1ccc2c(c1)c1c(c(=O)n(Cc3ccccc3)c(=O)n1CC(=O)NCc1ccccc1)n2C` gave NTMT1 inhibitor -5%, SKOV3 invasion -8%, DRV1 agonist 7, TSG101-PTAP inh inactive, GALK inh 1% and B2AR arrestin ag inactive.
CCN1CCN(Cc2ccc(Nc3ncc(F)c(-c4cc(F)c5nc(C)n(C(C)C)c5c4)n3)nc2)CC1 was read as NTMT1 inhibitor 10µM* and NNMT inh inconclusive.
`CCn1cnc(CCN(C)c2ncnc3ccc(-c4ccc5c(c4)OCO5)cc23)c1` gave DYRK1A inh-1 8.2µM*.
`CCC1C(=O)N(C)c2cnc(Nc3ccc(C(=O)NC4CCN(C)CC4)cc3OC)nc2N1C1CCCC1` (stereo unspecified) gave NTMT1 inhibitor 13µM* and NNMT inh inconclusive.

Screens deposited in PubChem by National Center for Advancing Translational Sciences (NCATS).
